Results reported in the supplement of paper PMC6555819.

How the values were obtained:
Test in all cases: PBM binding z-score (relative to random genomic background probes); higher = stronger binding; sequences stand for … in GC…GCGATTGACAGCGTAGAATGAAGG
[1] = system: PPARg:RXRa DBDmut IVT, anti-RXR (DBD mutation: RXRa K156A/R161A, NR concentration 270 nM, RXRa partner concentration 90 nM)
Summary of the method: (§1)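 Probes were double-stranded and carried 34-nt variable regions with direct-repeat seeds, single-nucleotide variants, half-site ablations and random human genomic background sequences, printed on custom Agilent 4×180K protein-binding microarrays. Arrays were incubated 1 h with ligand-free nuclear receptor dimers in PBS pH 7.4, 2% milk, 0.02% Triton X-100, 1 mM DTT, 0.2 mg/mL BSA and 0.4 mg/ml salmon testes DNA. Antibodies against each partner (one per run) detected binding, and scanned fluorescence was regression-normalized. Binding z-scores use the random background probes as reference.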

[2] = system: PPARg:RXRa IVT, anti-PPARg (NR concentration 270 nM, RXRa partner concentration 90 nM)
Summary of the method: as §1

[3] = system: PPARg DBDmut:RXRa IVT, anti-PPARg (DBD mutation: PPARg1 K132A/R137A, NR concentration 270 nM, RXRa partner concentration 90 nM)
Summary of the method: as §1

[4] = system: PPARg DBDmut IVT, anti-PPARg (DBD mutation: PPARg1 K132A/R137A, NR concentration 270 nM)
Summary of the method: as §1

[5] = system: PPARg homodimer (NR concentration 180 nM)
Summary of the method: as §1

[6] = system: PXR:RXRa (NR concentration 270 nM, RXRa partner concentration 90 nM)
Summary of the method: as §1

[7] = system: PXR homodimer (NR concentration 270 nM)
Summary of the method: as §1

[8] = system: RARa:RXR (NR concentration 270 nM, RXRa partner concentration 90 nM)
Summary of the method: as §1

[9] = system: RARa homodimer (NR concentration 270 nM)
Summary of the method: as §1

[10] = system: RARb:RXRa (NR concentration 270 nM, RXRa partner concentration 90 nM)
Summary of the method: as §1

Sequence | PBM binding z-score [1] | PBM binding z-score [2] | PBM binding z-score [3] | PBM binding z-score [4] | PBM binding z-score [5] | PBM binding z-score [6] | PBM binding z-score [7] | PBM binding z-score [8] | PBM binding z-score [9] | PBM binding z-score [10]
CGAACGAGGGCATCAGTTGATAGCAAATGCCGAT | 2.85 | 1.94 | -0.013 | -0.142 | -0.115 | 0.166 | 0.152 | 0.224 | -0.261 | 2.03
ACTATTAGTTGACTTAGCGCAACCGATACGACGC | 0.0649 | 0.107 | 1.97 | 1.39 | -0.0684 | -0.103 | 0.0644 | -0.262 | 0.57 | 0.104
GCTCGGCGGACAAGGTCAGAGCTTTGTCCGTAGA | -0.55 | 0.128 | -1.6 | -1.83 | -0.129 | 1.55 | -0.547 | 1.95 | -0.932 | 2.81
CAAACTAGGTCACGACAGGTCAAAGTCGAATGAC | 8.69 | 9.13 | 4.46 | 5.24 | 4.07 | 6.3 | 0.87 | 6.14 | 1.65 | 5.04
CGTTCAAGGTCAAGGTCAGTGAAAGAGACTCGAA | 4.65 | 5.44 | 0.946 | 1.3 | 3.58 | 5.02 | 1.3 | 5.02 | 1.49 | 5.9
AGAACGAGGGCCATGAGTTGATAGCACGGGTGGC | 0.174 | 0.141 | -0.382 | 0.0603 | -0.217 | 0.118 | -0.232 | -0.375 | -0.362 | 0.632
TCTTGTAGATCAAGCAGCTTAAGAAAGCCTGAGT | 1.1 | 0.213 | -0.268 | -0.032 | 0.0501 | -0.0224 | -0.129 | -0.209 | -0.515 | -0.253
CCTACTGGGCCATCAGGTCATGGATATCAACGTT | 4.54 | 5.33 | 1.99 | 0.266 | 1.85 | 1.58 | 0.00422 | 2.45 | -0.165 | 2.31
TCAAACAGGTGAAGGTAACTCAGGTACGCAGTCG | 3.03 | 1.6 | 0.098 | 0.184 | 0.662 | 0.812 | 0.0874 | 1.19 | 0.552 | 1.26
CCTATTAGTTGACCATTAGGGCAACCGAAGCTCG | 1.18 | 1.3 | -0.00387 | 0.76 | 1.65 | 0.111 | 0.563 | 0.412 | 1.35 | 1.04
TCTATTAGTTGATTAGCGCAACCGAAACAGCGGA | 2.41 | 0.138 | 0.332 | 0.505 | 1.14 | 0.438 | 0.358 | 0.258 | 1.03 | 0.252
TCCAGTAGGTTAGTCGGGGCATTCAGCCAACATA | 3.62 | 3.02 | -0.197 | -0.452 | 0.925 | 0.439 | 0.18 | 0.346 | 0.0406 | 0.79
TCTCCGAGGACACGAAGGTCAGAGCTTTCCAGAG | 1.19 | 1.32 | -0.386 | -0.524 | 1.23 | 2.1 | 1.31 | 2.06 | -0.358 | 3.54
TAATATAGGTAATACAGGTGAAAGTCGGCATCTA | 5.72 | 5.56 | 2.44 | 1.91 | 1.32 | 0.362 | 0.607 | 0.476 | 1.83 | 0.621
GGAACGAGGGCAAAGTTGATAGAATCTGTCGACG | 4.01 | 4.36 | 0.353 | -0.207 | 0.397 | 1.25 | 0.121 | 1.74 | -0.438 | 2.32
ATCGAAAGGTCGTGAGGTGAGGATACAGAAAGGC | 0.406 | 2.89 | 1.55 | 0.615 | 2.28 | 3.3 | 0.684 | 4.61 | 1.12 | 4.13
ATCGAAAGGCCGTGAGGTGAGTATACAGAAAGGC | -0.822 | 0.492 | 0.487 | 1.17 | -0.238 | 0.0278 | -0.0636 | 0.885 | 0.0649 | 1.68
GCGACTGGGGCAAAGCAGGTTACCGTAAGGTTGG | 4.2 | 3.74 | -0.21 | -0.572 | 0.239 | 0.503 | -0.648 | 1.73 | -1.1 | 0.922
AATAGTTGGTCAGCTGAGGTCACACACAATTCGG | 1.3 | 2.86 | 1.06 | 0.792 | 3.85 | 5.58 | 2.36 | 4.78 | 2.44 | 3.7
TCTAGTTTGTCAAAGGTCACACACTCGAAATGCG | 2.53 | 4.9 | 1.7 | 3.34 | 4.88 | 5.82 | 1.78 | 6.66 | 2.78 | 4.98
TCTGTTAGGTCAACGATGGTCAGCTAATCTGCTA | 3.53 | 4 | 2.9 | 2.09 | 2.86 | 2.43 | 0.247 | 3.28 | 1.58 | 4.37
CGTACTGGGCCATTCAGAGGTCATTGATCATATG | 5.14 | 4.46 | 0.379 | 0.367 | 2.72 | 4.91 | 2.51 | 4.76 | 1.17 | 3.18
CCTGCTAGGTCAATAGTCAGCTAAAGCAGCTCGC | 3.97 | 3.08 | -0.361 | -0.649 | 0.586 | 0.324 | -0.908 | 0.911 | -1.08 | 3.45
CGTGCTAGGTCAATGGTCAGCTAAAGCAGCTCGC | 4.64 | 4.42 | 0.168 | -1.05 | 1.65 | 0.869 | -0.615 | 1.59 | -0.282 | 3.77
